High-throughput results: PubChem BioAssay, National Center for Advancing Translational Sciences (NCATS)
PLK1 PBD inh: PLK1 (human) polo-box domain binding inhibition; 2.8% of 360,000 active; Plk1 PBD binding of FITC phosphopeptide, fluorescence polarization; AID 720504; Potency, µM, for inactives: max response, negative = inhibition, usual class: inhibitors; further: potency means the concentration at half of the fitted maximal effect; series mostly up to about 57 µM; nearly all actives have a fitted effect of over 65% in size
USP2a inh: inhibitors of human ubiquitin-specific protease USP2a; 0.01% of 330,000 active; O75604; USP2 core, Ub-CHOP2 coupled fluorogenic reporter, 485/531; Potency, µM (doses to about 38.3 µM), for the others: top-dose activity change, negative = inhibition, actives largely listed as inhibitors;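 further: potency means the concentration at half of the fitted maximal effect; plate controls were DMSO wells for no effect and full inhibition by NEM control for full effect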
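Cell-free coupled assay: 10nM USP2 core preincubated 30min RT with compound in Tris-HCl pH 8.0/CaCl2/CHAPS buffer, then 25nM Ub-CHOP2 and 25nM reporter substrate; fluorescence (Ex 485/Em 531) read after 60min RT, normalized to NEM inhibition, concentration-response curves fitted.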
GALK inh: inhibitors of human galactokinase | P51570 | Purified GALK, Kinase-Glo residual ATP luminescence | Potency, µM (highest dose often 57.5 µM), for inactives: top-dose activity change, negative = inhibition, hits mostly inhibitors | 0.007% of 270,000 active | AID 1868; further: potency means the concentration at half of the fitted maximal effect
Target sequence (P51570 whole entry, looked up): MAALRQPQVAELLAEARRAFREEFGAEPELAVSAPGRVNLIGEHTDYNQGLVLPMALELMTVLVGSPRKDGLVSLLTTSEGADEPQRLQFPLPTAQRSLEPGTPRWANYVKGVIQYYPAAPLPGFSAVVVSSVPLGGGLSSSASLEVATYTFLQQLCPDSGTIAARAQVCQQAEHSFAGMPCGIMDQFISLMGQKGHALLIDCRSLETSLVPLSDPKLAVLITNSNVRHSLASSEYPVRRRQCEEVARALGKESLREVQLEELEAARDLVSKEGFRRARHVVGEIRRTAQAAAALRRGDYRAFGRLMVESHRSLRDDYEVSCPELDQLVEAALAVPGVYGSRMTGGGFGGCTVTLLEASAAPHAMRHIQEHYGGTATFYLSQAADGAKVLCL
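Quantitative HTS: GALK 5 nM, ATP 35 uM, galactose 100 uM, 1 h room temperature, then luciferase-based ATP detection.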
Coupling enz: coupling enzyme interference in Giardia aldolase counter-screen | coupling enzyme system counterscreen, AmpLite Red fluorescence | activity change, negative = inhibition, % at 58.2 µM, hits read low | 0.67% of 290,000 active; in the data active means activity change below about -30%
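Coupling enzymes only (glyceraldehyde-3-phosphate) + compound, at 57.5 uM final, 10 min RT; add substrate/coupling/AmpLite Red mix, 20 min RT; fluorescence ex 525/em 598 nm. Actives flag coupling-system interference.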
VDR inhibitor: vitamin D3 receptor (human) inhibition. VDR-SRC2-3 peptide fluorescence polarization, 2 h. Potency, µM, inactives show max response, negative = inhibition, usual class: inhibitors. 0.93% of 400,000 active; further: potency means the concentration at half of the fitted maximal effect
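FP read-out; VDR + SRC2-3 coactivator peptide; 23 nl compound by pintool; 2 h RT incubation; reagents held at 4 deg C, protected from light.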
USP1-UAF1 inh: blocks the human USP1/UAF1 deubiquitinase complex | Potency, µM (series often up to 57.1 µM), for the others: top-dose activity change, negative = inhibition, most hits filed as inhibitors | recombinant USP1/UAF1, Ub-Rhodamine cleavage fluorescence | AID 743255 | O94782 | 0.23% of 390,000 active; further: potency means the concentration at half of the fitted maximal effect; nearly all actives have a fitted effect of over 60% in size
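1 nM enzyme complex + cpd, 15 min RT; start with Ub-Rho 150nM final; kinetic fluorescence ex 480/em 540, 6 reads q60 s. Buffer 50mM HEPES pH 7.8, 0.5mM EDTA, 0.1 mg/ml BSA, 1mM TCEP, 0.01% Tween-20.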
* marks the source's active call; other numbers are inactive results. The list is not random: actives were taken first. Their share in the collection is about 3.2%. Unless noted, the call rests on the fitted dose curve; in most records, active means well fitted curve in the direction sought with a large enough effect; inconclusive means small, poorly fitted or top-dose-only effect, or another doubt; inactive means no such curve, though single readings can be large; an effect the other way counts as inactive or inconclusive. Unless noted, on the % scale 0 is the no-effect control and ±100 the full control effect.

How did COc1cccc(-c2nnc(SCC(=O)OC(C)C)n2Cc2ccco2)c1 do in these assays?
PLK1 PBD inh: 27µM*; USP2a inh: 2%; GALK inh: 5%; Coupling enz: 4; VDR inhibitor: -13%; USP1-UAF1 inh: -8%

How did Cc1ccc(NC(=O)Cc2nn(C)c(=O)c3ccccc23)cc1F do in these assays?
PLK1 PBD inh: 3µM*; USP2a inh: -1%; GALK inh: -1%; Coupling enz: 1; VDR inhibitor: inconclusive; USP1-UAF1 inh: -2%

Results for CCCCNC(=O)Cn1nc(N2CCN(c3ccccc3OC)CC2)ccc1=O ?
VDR inhibitor: 5%; USP1-UAF1 inh: -22%

How did CC1(C)CC(=O)C2=C(C1)Nc1ccccc1S2 do in these assays?
PLK1 PBD inh: -26%; USP2a inh: 9%; GALK inh: 4%; Coupling enz: 4; VDR inhibitor: 6%; USP1-UAF1 inh: inconclusive

How did CSCCC1NC(=O)N(CC(=O)Nc2c(Cl)cc(Cl)cc2Cl)C1=O (centres undefined) do in these assays?
PLK1 PBD inh: 8.4µM*; USP2a inh: 2%; GALK inh: -5%; Coupling enz: 0; VDR inhibitor: -10%; USP1-UAF1 inh: -4%

How did CC1CCc2c(sc(NC(=O)CSc3ncn[nH]3)c2C#N)C1 (centres undefined) do in these assays?
PLK1 PBD inh: 3%; USP2a inh: 2%; GALK inh: 3%; Coupling enz: 5; VDR inhibitor: -26%; USP1-UAF1 inh: -22%

What do the screens show for `CC(C)COC(=O)N(C)C[C@@H]1OCc2cn(nn2)CCCC(=O)N([C@@H](C)CO)C[C@H]1C`?
PLK1 PBD inh: -16%; USP1-UAF1 inh: 4%

Results for COc1ccc2c(c1)c(C(=O)N/N=C/c1cccc(Br)c1)c(C)n2C ?
PLK1 PBD inh: 3%; USP2a inh: 5%; GALK inh: -1%; Coupling enz: -45*; VDR inhibitor: 8%; USP1-UAF1 inh: -10%

How did COc1cc(C(=S)N2CCCC2)ccc1O do in these assays?
PLK1 PBD inh: 27µM*; USP2a inh: 0%; GALK inh: 1%; Coupling enz: 1; VDR inhibitor: inconclusive; USP1-UAF1 inh: -12%

What do the screens show for `NS(=O)(=O)c1cccc(Nc2nc3ccccc3nc2NS(=O)(=O)c2ccc(Cl)cc2)c1`?
PLK1 PBD inh: 17µM*; USP2a inh: -1%; VDR inhibitor: 13%; USP1-UAF1 inh: -19%

What do the screens show for `CCN(CC)c1ccc(N=Cc2ccc(N(CC)CC)cc2O)cc1`?
PLK1 PBD inh: 71%; USP2a inh: -1%; GALK inh: -3%; Coupling enz: -13; VDR inhibitor: 50µM*; USP1-UAF1 inh: inconclusive

How did CCCCCC/C(C)=C1/SC(=S)NC1=O do in these assays?
PLK1 PBD inh: 24µM*; USP2a inh: 1%; Coupling enz: 11; VDR inhibitor: inconclusive; USP1-UAF1 inh: -14%

How did CCCCOCCCNC(=O)C[C@@H]1C[C@@]2(C(=O)OCC)CCCC=C2N(Cc2cccc3ccccc23)C1=O do in these assays?
PLK1 PBD inh: -3%

What do the screens show for `CCNS(=O)(=O)c1ccc(CCC(=O)NCc2cccnc2)cc1`?
PLK1 PBD inh: 2%; USP2a inh: 2%; GALK inh: 5%; Coupling enz: -1; VDR inhibitor: inconclusive; USP1-UAF1 inh: -5%

Results for O=c1[nH]c(CSc2nnc(Nc3ccccc3)s2)nc2ccccc12 ?
PLK1 PBD inh: 27µM*; USP2a inh: -2%; Coupling enz: 2; VDR inhibitor: -30%; USP1-UAF1 inh: -15%

How did O=C(NCC1CCCO1)c1coc2nc3ccccc3nc12 (centres undefined) do in these assays?
PLK1 PBD inh: -9%; USP2a inh: 0%; GALK inh: 2%; Coupling enz: 1; VDR inhibitor: -4%; USP1-UAF1 inh: 0%

How did O=c1c2ccccc2nc(/C=C/c2ccccc2)n1CCc1ccccc1 do in these assays?
PLK1 PBD inh: -12%; USP2a inh: -3%; GALK inh: 1%; Coupling enz: 0; VDR inhibitor: 7%; USP1-UAF1 inh: -10%

Results for CCN(CC(=O)Nc1ccc(NC(C)=O)cc1)CC(=O)Nc1cccc2ccccc12 ?
PLK1 PBD inh: -7%; USP1-UAF1 inh: -16%

How did CCCCOC(=O)C1=C(C)Nc2ncnn2C1c1cccc(OC)c1 (centres undefined) do in these assays?
PLK1 PBD inh: -8%; USP2a inh: 4%; GALK inh: 3%; Coupling enz: -10; VDR inhibitor: -10%; USP1-UAF1 inh: -19%

What do the screens show for `C=CS(=O)(=O)c1sc(Cl)c(N2CCOCC2)c1[N+](=O)[O-]`?
PLK1 PBD inh: 0.53µM*; USP2a inh: 11%; GALK inh: -5%; Coupling enz: 7; VDR inhibitor: inconclusive; USP1-UAF1 inh: -18%

Results for c1ccc(SCc2nc3ccccc3s2)nc1 ?
PLK1 PBD inh: 19µM*; USP2a inh: 2%; GALK inh: 4%; Coupling enz: 0; VDR inhibitor: -24%; USP1-UAF1 inh: -21%

What do the screens show for `Cc1ccc(/C=N/NC(=O)CNC(=O)c2ccc(S(=O)(=O)N3CCCC3)cc2)o1`?
PLK1 PBD inh: -2%; USP2a inh: 2%; GALK inh: 7%; Coupling enz: 11; VDR inhibitor: 2%; USP1-UAF1 inh: -22%

What do the screens show for `Cc1ccc(-c2cc(C(F)(F)F)n3ncc(C(=O)O)c3n2)cc1`?
PLK1 PBD inh: 30µM*; USP2a inh: -2%; GALK inh: -2%; Coupling enz: 1; VDR inhibitor: -22%; USP1-UAF1 inh: -8%

What do the screens show for `S=c1[nH]nc(COc2ccccc2)n1/N=C/c1ccc(Br)cc1`?
PLK1 PBD inh: 27µM*; USP2a inh: -14%; GALK inh: 0%; Coupling enz: -3; VDR inhibitor: -21%; USP1-UAF1 inh: -26%

How did Cc1ccc(S(=O)(=O)N2[C@@H](c3ccc(C(C)(C)C)cc3)C(C(=O)O)=CC[C@H]2c2ccc(C(C)C)cc2)cc1 do in these assays?
PLK1 PBD inh: 17µM*; USP2a inh: inconclusive; VDR inhibitor: -7%; USP1-UAF1 inh: inconclusive

Results for CCC1C(=O)N=C(SCC(=O)Nc2ccc(Br)cn2)NC1=O (centres undefined) ?
PLK1 PBD inh: 27µM*; USP2a inh: -1%; GALK inh: 8%; Coupling enz: 2; VDR inhibitor: inconclusive; USP1-UAF1 inh: -22%

Results for CC(=O)c1nnn(-c2nc(N3CCCC3)nc(N(c3ccccc3)c3ccccc3)n2)c1C ?
PLK1 PBD inh: -4%; USP2a inh: 2%; GALK inh: -5%; Coupling enz: 2; VDR inhibitor: 1%; USP1-UAF1 inh: -6%

What do the screens show for `COc1ccccc1C(NC(=O)C1CCN(CCc2ccc(Br)cc2)CC1)c1ccccn1` (centres undefined)?
PLK1 PBD inh: 1%
